Source: PubChem
AmpC inh no detg: blocks E. coli AmpC beta-lactamase in detergent-free assay. AmpC nitrocefin hydrolysis, absorbance 480 nm, 0.0001% Triton. Potency, µM (series often up to 57.1 µM), for the others: at the top dose activity change, negative = inhibition, hits mostly inhibitors. hit rate 0.52% among 330,000. AID 485341;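 also: plate controls were no compound for no effect and no enzyme for full effect; nearly all actives have a fitted effect of over 20% in size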
Target sequence (P00811 whole entry, looked up): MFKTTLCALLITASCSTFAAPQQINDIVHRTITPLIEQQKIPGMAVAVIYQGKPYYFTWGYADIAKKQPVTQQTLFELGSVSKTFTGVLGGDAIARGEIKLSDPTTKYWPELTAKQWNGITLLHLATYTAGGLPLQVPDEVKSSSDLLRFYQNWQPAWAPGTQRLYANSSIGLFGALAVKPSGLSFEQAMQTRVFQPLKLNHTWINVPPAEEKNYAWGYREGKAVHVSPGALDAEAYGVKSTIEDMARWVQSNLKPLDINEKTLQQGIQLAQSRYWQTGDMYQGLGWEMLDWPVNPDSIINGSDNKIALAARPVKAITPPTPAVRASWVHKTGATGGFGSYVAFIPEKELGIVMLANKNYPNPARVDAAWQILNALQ
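20 mM phosphate pH 7.0 + 0.01% (detergent screen) or 0.0001% Triton X-100; 5.3 nM AmpC reagent; cpd preinc 15 min RT; nitrocefin (800 uM stock) to start; A480 q20 s × 4 min; Activity was normalised to no-enzyme and no-compound control wells.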
Pf growth 96h: inhibits malaria parasite growth, 96 h | P. falciparum luciferase reporter growth, 96 h | Potency, µM (highest dose often 28.7 µM), inactives show top-dose activity change, negative = inhibition, hits mostly inhibitors | hit rate 6.9% among 320,000
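Delayed-death screen, second-generation endpoint: infected erythrocytes, 2% hematocrit, 0.05% parasitemia final; 96 hours at 37 C, 5% CO2; luciferase detection reagent; luminescence decrease equals reduced growth.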
AmpC detergent: blocks E. coli AmpC beta-lactamase in detergent assay; P00811; AmpC hydrolysis of nitrocefin, absorbance 480 nm, 0.01% Triton; Potency, µM (top dose mostly 114 µM), inactives show at the top dose activity change, negative = inhibition, most hits filed as inhibitors; hit rate 0.041% among 370,000; AID 485294;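 also: 0% = no-compound wells and -100% = no-enzyme wells; nearly all actives have a fitted effect of over 25% in size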
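AmpC (5.3 nM in the dispensed reagent) in 20 mM phosphate pH 7.0 with 0.01% (detergent screen) or 0.0001% Triton X-100 was preincubated with compounds for 15 min at room temperature. Nitrocefin was then added from an 800 uM solution, and hydrolysis was followed at 480 nm.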
AMA1-RON2 inh: disrupts binding of P. falciparum AMA1 to RON2; AlphaScreen AMA1-biotinylated RON2 peptide binding; Potency, µM (titrated, usually from 58.2 µM), inactives show at the highest dose activity change, negative = inhibition, actives largely listed as inhibitors; hit rate 0.2% among 360,000;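 also: 0% = vehicle wells and -100% = peptide control; nearly all actives have a fitted effect of over 45% in size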
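AMA1 (3D7) with his tag at 25 nM final met compounds first, then biotinylated RON2 peptide at 25 nM; detection used donor plus acceptor beads, 10 µg/mL apiece, read by AlphaScreen after 30 min at room temperature.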
Pf growth 48h: P. falciparum growth inhibition at 48 hours (one generation); P. falciparum luciferase growth in erythrocytes, 48 h; Potency, µM (titrated, usually from 28.7 µM), for inactives: at the highest dose activity change, negative = inhibition, usual class: inhibitors; hit rate 5.9% among 310,000
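In quantitative HTS format, infected erythrocytes bearing luciferase-reporter parasites were treated for a single generation at 37 C. Luminescence after adding detection reagent served as the growth measure.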
HCV inhibitor: blocks hepatitis C virus; Huh7.5.1 HCVcc-Cre infection, luciferase reporter, 44 h; Potency, µM (series often up to 41.8 µM), for inactives: at the top dose activity change, negative = inhibition, hits mostly inhibitors; hit rate 3.4% among 340,000; AID 651820
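A cell-based infection assay in which seeded cells (1,000 per well) receive test compound after 4 h, are inoculated with HCVcc-Cre at approximately 0.5 moi, and are incubated 44 h before luminescence detection.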
* hit, by the source's call; ? = inconclusive; · = no result shown; [ ] = remark or other dose. Only some compounds are listed: those with a hit (about 11% of all), similar ones and a draw of the others. Calls follow the shape of the dose curve; as a rule, active = well fitted curve in the direction sought with a large enough effect; inconclusive = small, poorly fitted or top-dose-only effect, or another doubt; inactive = no such curve, though single readings can be large; an effect the other way counts as inactive or inconclusive. Unless noted, % is scaled to controls: 0 for no effect and ±100 for the full control effect; potency is read from the fitted curve at half-maximal effect.

SMILES	AmpC inh no detg	Pf growth 96h	AmpC detergent	AMA1-RON2 inh	Pf growth 48h	HCV inhibitor
COc1cccc2c1cc1c(=O)n(CC(=O)NCc3ccc(C)o3)nc(C)n12	·	·	16%	·	·	·
CCCn1c(N2CCN(CC(=O)c3c(C)n(C)c4ccc(OC)cc34)CC2)nc2c1c(=O)[nH]c(=O)n2C	79%	2.1µM*	-7%	-12%	?	-17%
COC(=O)[C@H](Cc1ccccc1)N(Cc1ccccc1)S(=O)(=O)N(Cc1ccccc1)[C@@H](Cc1ccccc1)C(=O)OC	-25%	·	·	-4%	·	-17%[8.37 µM]
Cc1ccc(CCNS(=O)(=O)c2cc(-c3cc(C)no3)ccc2C)cc1	·	·	6%	·	·	·
COc1cc(OC)c(OC)cc1/C=C/c1nc2cc3ccccc3cc2c(=O)n1-c1ccc(F)cc1F	·	·	-3%	·	·	·
CCOc1ccc(NC(=O)c2c(C)nn(-c3ccc(F)cc3)c2-n2cccc2)cc1	·	·	-3%	·	·	·
N#Cc1ccc(NC(=O)Nc2ccc(Cl)cc2)cc1	?	29%	-2%	7%	?	?
CCCc1nn2c(=O)cc(COC(=O)c3ccc(NC(=O)CCc4ccccc4)cc3)nc2s1	·	·	1%	·	·	·
CC(=O)CSc1nc2c(c(=O)[nH]c(=O)n2C)n1Cc1cccc(Br)c1	-9%	44%	-12%	-6%	-16%	13µM*
Cc1cc(C)cc(NC(=O)CSc2nccn2C2CCCC2)c1	·	·	8%	·	·	·
CCOC(=O)C1CCN(C(=O)c2ccc(OC)cc2OC)CC1	2%	13µM*	1%	-3%	4%	10%
Cc1[nH]c2ccccc2c(=O)c1SC(F)(F)C(F)C(F)(F)F (stereo not drawn)	-15%	3.3µM*	-1%	-4%	0.83µM*	-7%
COc1cc(NC(=O)CN2C(=O)CN(C)C(=O)c3ccccc32)cc(OC)c1OC	·	·	-9%	·	·	·
COc1ccc(NC(=O)c2c(-c3c(Cl)cccc3Cl)noc2C)cn1	-11%	-7%	-8%	6%	?	20%
N#Cc1ccccc1Cn1c(=O)n(CCCC(=O)NCc2ccc3c(c2)OCO3)c(=O)c2sccc21	·	·	-4%	·	·	·
COc1cccc(N2CCN(c3ncnc4c3cnn4-c3ccc(C)cc3C)CC2)c1	43%	5.9µM*	-4%	-19%	·	3.5µM*
CCNC(=O)NC1c2ccccc2CSc2ccccc21 (stereo not drawn)	·	·	·	-4%	·	9%
CCOc1cccc(-c2c(C(=O)N/N=C/c3ccc(Br)cc3)nnn2-c2nonc2N)c1	-60%	2.6µM*	0%	5%	?	?
CCCCNc1nc2c(c(=O)n(Cc3ccc(Cl)cc3)c(=O)n2C)n1C	·	·	9%	·	·	·
Cc1c(-c2ccco2)[n+](=O)c2c(n1[O-])CCCCC2	-3%	10%	-11%	0%	·	7%
O=C(CN1C(=O)CC(c2ccco2)Sc2ccccc21)Nc1cccc(C(F)(F)F)c1 (stereo not drawn)	·	·	1%	·	·	·
O=C1c2ccccc2C2(c3ccccc3)N1CCN2C(=O)C(Cl)(Cl)Cl (stereo not drawn)	-5%	0.83µM*	-15%	-12%	·	-5%
CCC(C)C(=O)Nc1nc(C)c(-c2csc(Nc3cc(OC)ccc3OC)n2)s1 (stereo not drawn)	-10%	9.3µM*	-1%	-3%	2.3µM*	?
CC1Cc2nc(SCC(=O)Nc3ccc4c(c3)OCO4)n(-c3ccc(F)cc3)c(=O)c2S1 (stereo not drawn)	-20%	3.7µM*	-6%	-2%	1.7µM*	-11%
CC1(C)CC2CC(C)(CN2Cc2cccc([N+](=O)[O-])c2)C1 (stereo not drawn)	-31%	-3%	?	-29%	0%	14%
SMILES	AmpC inh no detg	Pf growth 96h	AmpC detergent	AMA1-RON2 inh	Pf growth 48h	HCV inhibitor
COc1cc(C(O)c2nc3ccccc3s2)cc(OC)c1OC (stereo not drawn)	-3%	-2%	2%	3%	-8%	7.1µM*
CCN1C(=NCc2cc(OC)c(OC)c(OC)c2)N[C@@H](c2ccccc2)C(C(=O)OC)=C1C	-16%	4.7µM*	-8%	14%	-23%	-14%
CN(Cc1ccccc1)C(=O)CC(c1ccccc1)c1cc(Cl)ccc1O (stereo not drawn)	-35%	10µM*	-7%	0%	?	-5%
Cc1oc(-c2cccc(Cl)c2)nc1Cn1c(SCc2ccc(F)cc2)nc2cccnc21	·	·	14%	·	·	·
CN(C(=O)COC(=O)/C=C/c1cn(-c2ccccc2)nc1-c1ccc2c(c1)OCCO2)C1CCS(=O)(=O)C1 (stereo not drawn)	17%[11.4 µM]	12µM*	-6%	-11%	?	?
CCOc1cc(CNCc2ccccc2)ccc1OCC(=O)NC1CCCCC1	7%	-44%	4%	-1%	-5%	2.5µM*
CC1(C)Cc2c(C#N)c(SCCC#N)nc(N3CCOCC3)c2CO1	-2%	?	-9%	22%	?	-30%
COc1ccc(OC)c(-c2noc(CSc3nnc(Cc4ccccc4)n3-c3cccc(C)c3)n2)c1	·	·	17%	·	·	·
O=C1c2ccccc2C(=O)C1(c1ccccc1)N1CCN(c2cccc(C(F)(F)F)c2)CC1	·	·	18%	·	·	·
CCN1CCN(C(=O)CCCn2c(C)c3cnn(-c4ccccc4)c(=O)c3c2C)CC1	36%	2.6µM*	?	0%	·	-30%
CNc1cccc2c1C(=O)c1ccccc1C2=O	-23%	2.9µM*	-9%	4µM*	83%	13µM*
COc1cc(C2C(=O)N(C3CCCCC3)CC(=O)N2C2CCCCC2)ccc1OC(C)C (stereo not drawn)	·	·	-2%	·	·	·
Cc1ccc(-n2cc(CNC(C)Cn3cncn3)c(-c3ccc(F)cc3)n2)cc1 (stereo not drawn)	233%	11%	-8%	-10%	7.4µM*	-7%
COc1ccc(-c2csc(N(CC3CCCO3)C(=O)c3ccccc3)n2)cc1 (stereo not drawn)	-27%	20%	-7%	-3%	?	-29%
CC(CCc1ccccc1)NC(=O)c1ccc(NC(=O)c2cccc(Br)c2)cc1 (stereo not drawn)	-42%	9.3µM*	?	4%	15µM*	?
COc1ccc(CNC(=O)C2CCN(c3nc(-c4ccccc4)nc4c3CCC4)CC2)cc1	67%	?	-15%	-21%	1.9µM*	?
CC1(CN2CCC(n3c(=O)[nH]c4ccccc43)CC2)OCc2ccccc2-n2cccc21 (stereo not drawn)	·	13µM*	·	·	15µM*	·
c1ccc(C2[C@H]3CN(Cc4cccnc4)[C@H](c4ccccc4)C34CC2(c2ccccc2)C4)cc1 (stereo partly drawn)	-4%	3.3µM*	2%	-10%	4.1µM*	-1%
COc1ccc(NC(=O)c2c(NC(=O)COc3ccc(Cl)cc3)sc3c2CCCCC3)cc1	·	·	11%	·	·	·
CCCCNC(=O)CCCn1c(=O)c2ccccc2n(CC(=O)Nc2ccccc2OCC)c1=O	·	·	17%	·	·	·
Cc1ccc(-c2nn(-c3ccccc3)cc2C2SCC(=O)N2Cc2ccccc2)o1 (stereo not drawn)	-2%	-21%	-7%	-20%	10µM*	?
Cc1[nH]c2ccccc2c1C1(O)C(=O)N(Cc2ccccc2)c2ccc(Br)cc21 (stereo not drawn)	·	·	-3%	·	·	·
